A number with no mark means an inactive call. Active and inactive are the calls of the source. Calls come from the whole dose curve; as a rule, active = well fitted curve in the direction sought with a large enough effect in the repeat runs; inconclusive = weak or mixed curves; inactive = flat fitted curve, though single readings scatter.
% is set by controls: 0 for no effect and ±100 for the full control effect.

The test in a line: qHTS assay to test for compound auto fluorescence at 590 nm (red) in HepG2 cells (AID 720674). The conditions noted are these: HepG2 autofluorescence, red 540/590 nm, 1 h; series mostly up to 91.3 µM; fluorescence, relative to Rose Bengal: at the top concentration. An excerpt:
U.S. Tox21 Program National Center for Advancing Translational Sciences [NCATS] NIH Chemical Genomics Center [NCGC] U.S. Environmental Protection Agency [EPA] National Institutes of Environmental Health Sciences [NIEHS] National Toxicology Program [NTP] U.S. Food and Drug Administration [FDA] Tox21 Assay Overview: Compound auto fluorescence often interferes with screening of the compound library against various biological targets and signaling pathways. Some of these compounds may have fluorophoric properties. Such properties may interfere with the assay outputs resulting in false positives and/or negatives. To decrease such complications and ensure the compound activities are relevant in terms of biological response, the Tox21 10K compound library was screened for auto fluorescence. From the fluorophores used as reporter signals in our screening assays, the auto fluorescence equivalencies of compounds against three fluorophores have been evaluated: Triamterene, Fluorescein and Rose Bengal sodium for blue, green and red fluorescence, respectively. The fluorescence intensities were measured using Excitation/Emission wavelengths at 405/460nm, 485/535nm and 540/590nm for blue, green and red labels, respectively. This assay includes the red fluorescence data.
Tox21 Assay Protocol Summary: 2,000 HepG2 cells in 5 uL of culture medium (MEM containing 10% FBS) per well were dispensed into black wall/clear bottom 1536-well plates using a Multidrop Combi Dispenser (ThermoFisher Scientific, Waltham, MA). The assay plates were incubated overnight at 37 C to allow cell attachment to the well bottom, followed by the transfer of 23 nL compound or DMSO vehicle by a pintool work station (Kalypsys , San Diego, CA). After the assay plates were incubated for 1 hr at 37 C and 5% CO2, fluorescence intensities in the assay plates were measured by an Envision (PerkinElmer, Shelton, CT) plate reader using three labels for measuring blue, green and red fluorescence at […] 460, 535 and 590 nm respectively.
(In general: qHTS replaces the single test concentration by a dilution series.)
With `COCCOC(=O)C1=C(C)NC(C)=C(C(=O)OC(C)C)C1c1cccc([N+](=O)[O-])c1` (stereo not given), the “fluorescence, relative to Rose Bengal” value is 0.0408% [at 46 µM].
On the same count and under the same terms, to `CC/C=C\CC1=C(C)CCC1=O` belongs 0.0027%; to `CCOC(=O)c1ncn2c1CN(C)C(=O)c1cc(F)ccc1-2`, -0.0894% [at 46 µM]; to `CC(C)c1ccc2cc(C(C)C)ccc2c1`, -0.003%.
On the same count and under the same terms, next, `CC(C)(C)c1n[nH]c(=S)n(N)c1=O`: -0.104%.
The same measure, in the same setting: to `O=C(O)c1ccc(Cl)cc1Cl` belongs -0.0134% [at 95.7 µM]; to `COc1ccc(S(=O)(=O)N2c3ccc(Cl)cc3[C@@](O)(c3ccccc3Cl)[C@H]2C(=O)N2CCC[C@@H]2C(N)=O)cc1OC`, 0.0064% [at 46 µM]; to `O=S(=O)(O)CCN1CCN(CCO)CC1`, -0.565%.
Consider `COc1ccc(C2CNC(=O)C2)cc1OC1CCCC1` (stereo not given), for which the fluorescence, relative to Rose Bengal was -0.195% [at 18.6 µM].
On the same count and under the same terms, next, `C=C(C)C(=O)OCCNC(C)(C)C`: 0.105%; `Nc1cccc(O)c1`: 0.106% [at 95.7 µM]; `O=C(OCC1(COC(=O)c2cccnc2)CCCC(COC(=O)c2cccnc2)(COC(=O)c2cccnc2)C1O)c1cccnc1`: -0.284% [at 46 µM].
As to `COP(=O)(OC)OC(c1ccc(Cl)cc1)P(=O)(OC)OC` (stereo not given), the “fluorescence, relative to Rose Bengal” value is -0.291% [at 46 µM].
Same read-out and setting: to `COc1cc(C(=S)N2CCOCC2)cc(OC)c1OC` belongs 0.244% [at 46 µM]; to `CCOC(=O)[C@H](CCc1ccccc1)N[C@@H](C)C(=O)N1C(=O)N(C)C[C@H]1C(=O)O`, 0.276% [at 46 µM]; to `CCCCOCCOC(=O)COc1nc(Cl)c(Cl)cc1Cl`, -0.188%.
Still for that read-out and setting: next, `C=C(C)C(=O)OCCN(CC)CC`: -0.0126%; `CCCCCCCCCC(C)=O`: -0.0018% [at 95.7 µM]; `CCOC(=O)CC(=O)c1ccccc1`: 0.111%.
On to `ClCCCl`, for which the “fluorescence, relative to Rose Bengal” value is 0.187%.
For the compound `CC(=O)Nc1ccc(S(=O)(=O)Cl)cc1`, the “fluorescence, relative to Rose Bengal” value was 0.253%.
Same read-out and setting: next, `CCCCNC1CC(C)(C)NC(C)(C)C1`: 0.259%; `CC(C)(C)NC(N)=O`: -0.0387%.
Consider `O=C(NCCN1CCOCC1)c1ccc(Cl)cc1`, for which the result was inactive.
Take `C=C(C)C(=O)OCCOP(=O)(O)OCCOC(=O)C(=C)C`: the “fluorescence, relative to Rose Bengal” value is 0.132%.
On to `COC(=O)c1ccccc1C(=O)c1ccc(OCCN2CCCCC2)cc1`, for which the “fluorescence, relative to Rose Bengal” value was -0.333% [at 46 µM].
As to `CC(C)CC(C)CC(C)CC(C)COC(=O)c1ccccc1C(=O)OCC(C)CC(C)CC(C)CC(C)C` (stereo not given), the “fluorescence, relative to Rose Bengal” value was -0.0818%.
The same measure, in the same setting: next, `O=C1c2ccccc2C(=O)N1CCl`: -0.0249%; `NS(=O)(=O)c1ccc(NC(=O)CCC(=O)O)cc1`: 0.116% [at 46 µM].
On to `Cc1cc(NC(=O)C2=C(O)c3ccccc3S(=O)(=O)N2C)no1`, for which the “fluorescence, relative to Rose Bengal” value was -0.0579% [at 46 µM].
As to `Cc1cc(Cl)c(C)cc1Cl`, the “fluorescence, relative to Rose Bengal” value was 0.344%.
`CCOC(=O)c1ccc(OC(=O)CCCCCN=C(N)N)cc1`: the fluorescence, relative to Rose Bengal is -0.309% [at 18.6 µM].
`Oc1cn2c(n1)Nc1ccc(Cl)c(Cl)c1C2`: the compound was classed as inactive.
Regarding `N[C@@H](CCC(=O)N[C@@H](CS)C(=O)NCC(=O)O)C(=O)O`, the “fluorescence, relative to Rose Bengal” value was -0.559% [at 46 µM].
The same measure, in the same setting: to `C=C1CC/C=C(\C)CC[C@@H]2[C@@H]1CC2(C)C` belongs 0.0267%; to `BrCCCCCBr`, -0.388% [at 95.7 µM]; to `C[C@@H](O)[C@H]1C(=O)N2C(C(=O)O)=C(SCCN=CN)C[C@H]12`, -0.493% [at 18.6 µM].
For `CC(=O)OC(C)OC(=O)C(C)c1ccc(-c2ccccc2)c(F)c1` (stereo not given), the call was inactive.
For the compound `CCCCCCCCC1CCC(=O)O1` (stereo not given), the “fluorescence, relative to Rose Bengal” value is -0.093%.
The same measure, in the same setting: next, `O=C(O)c1cc(Cl)cc([N+](=O)[O-])c1Cl`: 0.262%.

The values above are taken from PubChem BioAssay (Tox21).
